Our source for the outcome and inhibition values is PubChem BioAssay.

For part of these data: Entries with a potency or affinity are not part of this list. Activity calls are given as the source filed them.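 How the source made its calls, unless noted: active means membrane potential signal rise above negative control mean plus 3 SD in both duplicates, also active in the earlier TRPC4 screen; inactive means the rest.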

In assay [1] the test system is TRPC4 beta (transient receptor potential cation channel C4), mouse. The experiment in a line: activators of mouse TRPC4 channel, confirmation, cell-based, Fluo4 calcium, HEK293 TRPC4beta/mu-opioid, duplicates, 10 µM (AID 2426;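 active means fluorescence ratio normalized to control raised more than 50% in primary screen plus both repeat runs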). To be noted: Fluo4 calcium fluorescence, at 10 µM; active compounds read high.
Assay [2] has as its system transient receptor potential cation channel C4 beta (TRPC4), mouse. The assay can be described thus: activators of mouse TRPC4 channel, confirmation, cell-based, second round, Fluo4, HEK293 TRPC4beta/mu-opioid, 1 µM (AID 2461;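 active means primary screen active and over 50% activation in each of two duplicate runs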). To be noted: Fluo4 calcium fluorescence, at 1 µM; active compounds read high.
The subject of assay [3] is TRPC4 (transient receptor potential cation channel C4 beta), mouse. The experiment in a line: positive allosteric modulators of mouse TRPC4, confirmation, cell-based, second round, Fluo-4, HEK293 TRPC4beta/mu-opioid, 1 µM (AID 2554;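 active means primary screen hit whose fluorescence ratio, in both repeats, exceeds the weak agonist control mean by 3 SD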). To be noted: DAMGO EC20, Fluo-4 calcium flux, at 1 µM; active compounds read high. (In general: Calcium assays in cells follow changes in intracellular calcium, usually with a dye or a luminescent sensor.)

In assay [4] the test system is TRPC4 beta (transient receptor potential cation channel C4), mouse. The experiment in a line: positive allosteric modulators of mouse TRPC4, confirmation, cell-based, Fluo-4, HEK293 TRPC4beta/mu-opioid (AID 2555;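 active means primary screen hit whose calcium fluorescence ratio, in both repeats, exceeds the weak agonist control mean by 3 SD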). To be noted: DAMGO EC20, Fluo-4 calcium flux, at 10 µM; active compounds read high.
The target of assay [5] is Short transient receptor potential channel 4 (Mus musculus) (UniProt Q9QUQ5). The assay can be described thus: inhibitors of mouse TRPC4 channel, confirmation, cell-based, Fluo4, HEK293 TRPC4beta/mu-opioid (AID 2636;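 active means calcium signal cut by more than 3 SD below the full-agonist control yet still positive, in both repeats and the earlier primary screen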). To be noted: DAMGO, Fluo4 calcium flux, at 10 µM; active compounds read high.
Short transient receptor potential channel 4 (Mus musculus), sequence (Q9QUQ5 whole entry, looked up): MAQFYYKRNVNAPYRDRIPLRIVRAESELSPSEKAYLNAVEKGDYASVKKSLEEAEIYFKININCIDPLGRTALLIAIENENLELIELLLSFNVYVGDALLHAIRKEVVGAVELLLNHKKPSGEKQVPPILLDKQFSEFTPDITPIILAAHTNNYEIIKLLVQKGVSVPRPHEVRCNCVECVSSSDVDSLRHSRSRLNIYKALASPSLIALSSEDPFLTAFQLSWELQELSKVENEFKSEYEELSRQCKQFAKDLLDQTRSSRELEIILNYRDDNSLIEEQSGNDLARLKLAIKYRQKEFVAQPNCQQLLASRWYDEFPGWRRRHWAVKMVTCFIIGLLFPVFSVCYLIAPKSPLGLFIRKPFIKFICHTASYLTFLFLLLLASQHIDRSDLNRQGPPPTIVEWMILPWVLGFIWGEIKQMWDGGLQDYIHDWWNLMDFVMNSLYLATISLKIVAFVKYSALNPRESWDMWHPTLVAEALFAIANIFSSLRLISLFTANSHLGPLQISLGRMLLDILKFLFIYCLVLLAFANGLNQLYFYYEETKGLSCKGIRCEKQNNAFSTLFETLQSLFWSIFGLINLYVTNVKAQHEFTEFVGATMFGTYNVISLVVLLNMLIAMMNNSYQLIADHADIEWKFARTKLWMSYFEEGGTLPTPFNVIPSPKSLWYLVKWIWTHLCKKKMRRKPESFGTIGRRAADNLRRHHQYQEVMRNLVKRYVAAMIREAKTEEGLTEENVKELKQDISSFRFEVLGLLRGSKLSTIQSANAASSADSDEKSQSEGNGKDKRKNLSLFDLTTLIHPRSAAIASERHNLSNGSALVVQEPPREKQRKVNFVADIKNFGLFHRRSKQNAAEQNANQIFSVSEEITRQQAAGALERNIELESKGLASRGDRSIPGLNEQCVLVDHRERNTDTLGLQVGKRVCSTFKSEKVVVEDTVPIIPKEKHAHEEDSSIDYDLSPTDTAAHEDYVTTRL
The target is the same in assay [6]. The experiment in a line: inhibitors of mouse TRPC4 channel, confirmation, cell-based, second round, Fluo4, HEK293 TRPC4beta/mu-opioid, 1 µM (AID 2637;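 active means calcium signal ratio cut to more than 3 SD under the fully stimulated control mean yet still positive, in both repeats and the primary screen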;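 on inhibition: percent of integrated ratio relative to wells lacking test compound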). To be noted: Fluo4 calcium flux, DAMGO, at 1 µM; active compounds read high.
For assay [7] the target is unchanged. The assay can be described thus: mouse TRPC4 channel activators, dose response, cell-based, HEK293 TRPC4/mu-opioid, Fluo-4 calcium (AID 434937;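 active means primary screen activator hit with a dose response curve and TRPC4 channel activation at any tested dose; inactive means no activation, no dose response, or not a primary hit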).
The target is the same in assay [8]. The assay can be described thus: TRPC4 positive allosteric modulators, dose response, cell-based, HEK293 TRPC4/mu-opioid, Fluo-4 calcium, EC20 DAMGO (AID 434941;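 active means earlier screen potentiator hit that boosts the TRPC4 ion channel at some dose, with a dose response; inactive means no potentiation, no dose response, or not a prior hit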;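 further: calcium entry triggered by an EC20 dose of DAMGO at the co-expressed mu-opioid receptor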).
The target in assay [9] is Short transient receptor potential channel 6 (Mus musculus) (UniProt Q61143). The assay can be described thus: inhibition of mouse TRPC6 channel, confirmation, selectivity assay for TRPC4 inhibitor project, cell-based, HEK293, membrane potential dye, duplicate (AID 434948;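 active means active in primary screen and both duplicates, each dropping signal beyond three positive-control SD with fluorescence still positive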). Particulars: HEK293 TRPC6, membrane potential dye fluorescence, at 10 µM, stimulated with maximal-effect acetylcholine; active compounds read high.
Short transient receptor potential channel 6 (Mus musculus), sequence (Q61143 whole entry, looked up): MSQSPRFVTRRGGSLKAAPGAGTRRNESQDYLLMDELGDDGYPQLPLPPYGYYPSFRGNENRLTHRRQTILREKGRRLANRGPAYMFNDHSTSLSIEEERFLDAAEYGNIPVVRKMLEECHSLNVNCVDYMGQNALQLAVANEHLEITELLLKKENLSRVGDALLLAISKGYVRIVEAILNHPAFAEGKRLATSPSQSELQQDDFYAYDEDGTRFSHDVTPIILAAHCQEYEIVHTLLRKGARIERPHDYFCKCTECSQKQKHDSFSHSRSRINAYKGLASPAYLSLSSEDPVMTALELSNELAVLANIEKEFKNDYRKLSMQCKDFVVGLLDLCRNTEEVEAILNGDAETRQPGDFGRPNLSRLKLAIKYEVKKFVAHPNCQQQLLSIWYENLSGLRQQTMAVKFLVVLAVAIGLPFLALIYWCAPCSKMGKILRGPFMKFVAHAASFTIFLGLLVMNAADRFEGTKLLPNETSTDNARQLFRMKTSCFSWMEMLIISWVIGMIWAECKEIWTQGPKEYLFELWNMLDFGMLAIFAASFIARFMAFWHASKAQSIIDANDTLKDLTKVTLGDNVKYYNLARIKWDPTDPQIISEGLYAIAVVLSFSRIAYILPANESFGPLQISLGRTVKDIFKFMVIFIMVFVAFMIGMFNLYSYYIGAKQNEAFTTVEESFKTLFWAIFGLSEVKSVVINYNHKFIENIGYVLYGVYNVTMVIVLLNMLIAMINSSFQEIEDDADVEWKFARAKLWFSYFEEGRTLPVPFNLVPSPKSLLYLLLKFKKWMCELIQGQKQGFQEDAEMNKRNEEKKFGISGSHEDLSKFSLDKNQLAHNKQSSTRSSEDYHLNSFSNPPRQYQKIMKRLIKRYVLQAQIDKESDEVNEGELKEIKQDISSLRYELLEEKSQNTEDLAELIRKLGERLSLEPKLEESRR

Assay [10] shares this target. The assay can be described thus: activation of mouse TRPC6 channel, confirmation, selectivity assay for TRPC4 activator project, cell-based, HEK293, membrane potential dye, duplicate (AID 434950). To be noted: HEK293 TRPC6, membrane potential fluorescence, at 10 µM; active compounds read high.
For assay [11] the target is unchanged. The experiment in a line: TRPC6 potentiation by TRPC4 potentiator hits, confirmation, selectivity assay for TRPC4 potentiator project, HEK293 cells, membrane potential dye, duplicate (AID 434952;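 active means compound raising the membrane signal above positive-control mean plus 3 SD in both repeats, and a primary screen hit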). Particulars: HEK293 TRPC6, membrane potential dye fluorescence, at 10 µM, maximal acetylcholine added after compound; active compounds read high.
Assay [12] addresses Short transient receptor potential channel 4 (Mus musculus) (UniProt Q9QUQ5). The assay can be described thus: calcium flux activators in TRPC4/5HT1a cells, counter-screen for TRPC4 activator project, cell-based, second counter screen, HEK293 TRPC4/5HT1a, Fluo-4 (AID 434977;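 active means calcium signal rise above buffer-control mean plus 5 SD in both duplicates, and also a hit in the primary screen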). To be noted: Fluo-4 calcium flux, at 10 µM; active compounds read high.
Assay [13] can be described thus: calcium flux inhibitors in TRPC4/5HT1a cells, confirmation, counter-screen for TRPC4 inhibitor project, cell-based, second counter screen, HEK293 TRPC4/5HT1a, Fluo-4 (AID 434978;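 active means primary screen active whose calcium signal fell more than 3 SD beyond the full-serotonin control mean in both duplicate plates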;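 on outcome: serotonin given first at submaximal then at maximal dose after compound preincubation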). Particulars: Fluo-4 calcium flux, at 10 µM, serotonin added to trigger calcium flux; active compounds read high.
Assay [14] deals with TRPC4 (mouse), co-expressed with 5HT1a in HEK293. The assay can be described thus: calcium flux potentiators in TRPC4/5HT1a cells, confirmation, counter-screen for TRPC4 potentiator project, cell-based, second counter screen, HEK293 TRPC4/5HT1a, Fluo-4 (AID 434979;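 active means signal rise over 3 SD above mean of control wells given weak agonist, in both repeats and first screen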). Particulars: Fluo-4 calcium flux, at 10 µM, serotonin added at its EC20 dose; active compounds read high.
Assay [15] in a line: calcium flux activation in mu-opioid HEK293 cells, confirmation, counter-screen for TRPC4 activator project, cell-based, HEK293 mu-opioid receptor line (AID 449723;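 active means hit in primary screen, with calcium signal over 5 SD above buffer well mean in both duplicates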;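 further: counter screen cells carry the mu-opioid receptor alone and lack TRPC4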). To be noted: Fluo-4 calcium fluorescence, at 10 µM; active compounds read high.
Assay [16] can be described thus: calcium flux enhancement in mu-opioid HEK293 cells, confirmation, counter-screen for TRPC4 allosteric potentiator project, cell-based, HEK293 mu-opioid receptor line (AID 449724;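 active means calcium signal rise more than 3 SD above the low-dose agonist control mean, in both duplicate plates and the primary screen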;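 further: HEK293 cells carrying mu-opioid receptor only with no TRPC4 channel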). To be noted: Fluo-4 calcium flux, at 10 µM, compound added before EC20 DAMGO stimulus; active compounds read high.

Broadly, the inhibition is the drop in the measured response relative to a control, in per cent. Consider `CCCCN(Cc1ccccc1)C(=O)C1CCN(Cc2sccc2C)CC1`, for which the result in [1], in assay [2], in [3], in assay [4], in assay [7] and in assay [8] was inactive. The call in assay [9], in [10], in assay [11], in assay [12], in assay [14] and in assay [15] was inactive. The result in [16] was inactive. For the same compound, the inhibition was 90% (active) in [5], 46% (active) in assay [6] and 32.5% (active) in [13].

Consider `OCC1(Cc2ccccc2)CCCN(Cc2cnn(-c3ccccc3)c2)C1` (stereo not given), for which the result in assay [1], in [2], in assay [3], in assay [4], in assay [7] and in [8] was inactive. Moreover, the result in [9], in assay [10], in [11], in [12], in [14] and in [15] was inactive. Also, the result in assay [16] was inactive. In addition, the inhibition is 91% (active) in assay [5], 42% (active) in assay [6] and 36.1% (active) in [13].

For `Cc1nc(N2CCN(c3ccccn3)CC2)c2c(C)c(C(=O)N3CCN(c4ccccc4F)CC3)sc2n1`, the result in assay [1], in assay [2], in [3], in [4], in assay [6] and in assay [7] was inactive. The outcome in assay [8], in [9], in assay [10], in [11], in [12] and in assay [13] was inactive. In addition, the result in [14], in [15] and in assay [16] was inactive. The inhibition in assay [5] was 93% (active).

Consider `COc1cc2ccccc2c2c1CCCC2=O`, for which the outcome in assay [1], in assay [2], in assay [3], in assay [4], in [6] and in assay [7] was inactive. The result in assay [8], in assay [9], in assay [10], in assay [11], in assay [12] and in assay [14] was inactive. Moreover, the outcome in assay [15] and in assay [16] was inactive. Moreover, the inhibition was 85% (active) in [5] and 26.2% (active) in assay [13].

Consider `COc1ccccc1CNCc1ccc(OC)c2ccccc12`, for which the result in [1], in [2], in assay [3], in assay [4], in assay [6] and in [7] was inactive. For the same compound, the outcome in [8], in assay [9], in assay [10], in [11], in assay [12] and in [14] was inactive. For the same compound, the outcome in [15] and in assay [16] was inactive. Further, the figures for the inhibition in assay [5] and in assay [13] were 96% (active) and 31% (active), respectively.

Consider `CN(C)c1ccc(NC(=O)CN2C3CCCC2CC(NC(=O)c2ccccc2)C3)cc1` (stereo not given), for which the outcome in [1], in assay [2], in assay [3], in [4], in assay [6] and in assay [7] was inactive. For the same compound, the result in assay [8], in assay [9], in [10], in assay [11], in assay [12] and in assay [13] was inactive. Moreover, the result in assay [14], in assay [15] and in assay [16] was inactive. Further, the inhibition in assay [5] is 71% (active).

`c1ccc2c(N3CCCCC3)nc(N3CCOCC3)nc2c1`: the outcome in assay [1], in assay [2], in [3], in assay [4], in assay [6] and in assay [7] was inactive. The result in [8], in [9], in assay [10], in assay [11], in assay [12] and in assay [14] was inactive. Besides, the result in assay [15] and in assay [16] was inactive. For the same compound, the inhibition in assay [5] is 84% (active); in assay [13] it was 30.8% (active).

Take `CCOC(=O)C1(CCOC)CCN(C(C)CCc2ccc(OC)cc2)CC1` (stereo not given): the result in [1], in [2], in assay [3], in [4], in assay [6] and in [7] was inactive. Further, the result in assay [8], in assay [9], in assay [10], in assay [11], in [12] and in [13] was inactive. Besides, the outcome in assay [14], in assay [15] and in assay [16] was inactive. The inhibition in [5] is 75% (active).

Take `Cc1cc(Br)c(NC(=O)CN(C)CCOc2ccccc2)c(Br)c1`: the outcome in assay [1], in assay [2], in assay [3], in assay [4], in assay [6] and in assay [7] was inactive. In addition, the outcome in assay [8], in assay [9], in [10], in assay [11], in assay [12] and in assay [14] was inactive. The result in [15] and in assay [16] was inactive. For the same compound, the inhibition in assay [5] is 81% (active); in assay [13], 45.2% (active).

With `O=C(NCCCN1CCN(c2cccc(Cl)c2)CC1)C1CCC(=O)N1Cc1ccccc1Cl` (stereo not given), the outcome in assay [1], in assay [2], in [3], in assay [4], in assay [7] and in [8] was inactive. Also, the call in assay [9], in assay [10], in assay [11], in assay [12], in [14] and in assay [15] was inactive. In addition, in [16], the result was inactive. The inhibition was 90% (active) in assay [5], 52% (active) in [6] and 35.9% (active) in [13].

As to `COC(=O)C1=C(C)N(Cc2ccccc2)C(=S)N[C@H]1c1ccccc1`, the result in assay [1], in [2], in [3], in assay [4], in assay [6] and in assay [7] was inactive. Moreover, the outcome in [8], in [9], in [10], in [11], in assay [12] and in [14] was inactive. Further, the outcome in assay [15] and in assay [16] was inactive. Further, the results for the inhibition in [5] and in assay [13] were 73% (active) and 25.6% (active), respectively.

With `Nc1cc(N2CCCCC2)c([N+](=O)[O-])cc1Cl`, the result in assay [1], in assay [2], in assay [3], in assay [4], in assay [7] and in assay [8] was inactive. Moreover, the result in assay [9], in assay [10], in [11], in assay [12], in [13] and in [14] was inactive. The result in assay [15] and in [16] was inactive. Further, the inhibition in [5] is 88% (active); in assay [6], 42% (active).

In the case of `CCOc1ccc(CN2CCN(C(=O)c3ccccc3)CC2)cc1`, the result in [1], in [2], in assay [3], in assay [4], in assay [6] and in [7] was inactive. Also, the outcome in assay [8], in assay [9], in assay [10], in assay [11], in [12] and in [14] was inactive. In addition, the result in [15] and in assay [16] was inactive. Further, the inhibition in assay [5] is 79% (active); in [13], 44.7% (active).

Take `CC(C)=CCCC(C)CN1CCC(n2nccc2NC(=O)C2CCCC2)CC1` (stereo not given): the result in assay [1], in assay [2], in [3], in assay [4], in assay [7] and in [8] was inactive. Further, the result in assay [9], in assay [10], in [11], in assay [12], in assay [14] and in assay [15] was inactive. The result in [16] was inactive. The inhibition is 99% (active) in [5], 63% (active) in assay [6] and 38% (active) in assay [13].

For `NC(=O)c1nsc(C(=O)N(Cc2ccco2)C(C(=O)NCc2ccc(F)cc2)c2ccc(O)cc2)c1N` (stereo not given), the result in [1], in [2], in assay [3], in assay [4], in assay [7] and in assay [8] was inactive. In addition, the compound was classed as inactive in assay [9], in assay [10], in assay [11], in assay [12], in assay [14] and in assay [15]. The outcome in [16] was inactive. For the same compound, the figures for the inhibition in assay [5], in [6] and in assay [13] were 84% (active), 55% (active) and 25.1% (active), respectively.
